Measured values from PubChem BioAssay AID1159580 (chemical genetic matrix, 2015).
The campaign covered roughly 5,500 compounds. About 2,000 (36%) were called active. About 18% were inconclusive and are not listed. Rule as the data show it: active = normalized growth mostly below about 0.91 (no sharp cut-off); inconclusive = no clear call, values can overlap the other calls; inactive = mostly above about 0.92. The list shows a part of the results.

Assay: chemical genetic growth profiling, strain panel (AID 1159580);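 also: tested at 20 µM; growth read once vehicle control cultures reached saturation at 30 °C; 1 = growth at the plate median or of vehicle wells; lower values mean less growth of the strain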
Conditions: growth OD

Measured: normalized growth

CCCCOC(=O)c1ccccc1C(=O)OCc1ccccc1
inactive: S. cerevisiae deletion strains, locus YAL013W, strain DEP1, active compounds read low 0.988 | S. cerevisiae deletion strains, locus YBR021W, strain FUR4, active compounds read low 0.965 | S. cerevisiae deletion strains, locus YBR229C, strain ROT2, active compounds read low 0.987 | S. cerevisiae deletion strains, locus YCL029C, strain bik1, active compounds read low 0.957 | S. cerevisiae deletion strains, locus YDL035C, strain GPR1, active compounds read low 0.956 | S. cerevisiae deletion strains, locus YDL074C, strain BRE1, active compounds read low 0.971 | S. cerevisiae deletion strains, locus YDL101C, strain DUN1, active compounds read low 0.99 | S. cerevisiae deletion strains, locus YDL134C, strain PPH21, active compounds read low 0.986 | S. cerevisiae deletion strains, locus YDL185W, strain tfp1, active compounds read low 0.961 | S. cerevisiae deletion strains, locus YDL192W, strain arf1, active compounds read low 0.972 | S. cerevisiae deletion strains, locus YDR101C, strain arx1, active compounds read low 0.971 | S. cerevisiae deletion strains, locus YDR150W, strain NUM1, active compounds read low 0.947 | S. cerevisiae deletion strains, locus YDR162C, strain NBP2, active compounds read low 0.975 | S. cerevisiae deletion strains, locus YDR318W, strain mcm21, active compounds read low 0.967 | S. cerevisiae deletion strains, locus YDR388W, active compounds read low 0.95 | S. cerevisiae deletion strains, locus YDR502C, strain sam2, active compounds read low 0.966 | S. cerevisiae deletion strains, locus YEL061C, strain CIN8, active compounds read low 0.989 | S. cerevisiae deletion strains, locus YER110C, active compounds read low 0.968 | S. cerevisiae deletion strains, locus YER155C, strain BEM2, active compounds read low 0.968 | S. cerevisiae deletion strains, locus YER167W, strain BCK2, active compounds read low 0.983 | S. cerevisiae deletion strains, locus YGL078C, strain dbp3, active compounds read low 0.968 | S. cerevisiae deletion strains, locus YGL086W, strain mad1, active compounds read low 0.975 | S. cerevisiae deletion strains, locus YGL248W, strain PDE1, active compounds read low 0.993 | S. cerevisiae deletion strains, locus YGR078C, strain PAC10, active compounds read low 0.97 | S. cerevisiae deletion strains, locus YGR135W, strain pre9, active compounds read low 0.972 | S. cerevisiae deletion strains, locus YGR229C, strain SMI1, active compounds read low 0.895 | S. cerevisiae deletion strains, locus YGR252W, strain gcn5, active compounds read low 0.994 | S. cerevisiae deletion strains, locus YHR030C, strain SLT2, active compounds read low 0.981 | S. cerevisiae deletion strains, locus YHR079C, strain IRE1 (second series), active compounds read low 0.966 | S. cerevisiae deletion strains, locus YHR094C, strain hxt1, active compounds read low 0.965 | S. cerevisiae deletion strains, locus YHR129C, strain ARP1, active compounds read low 0.983 | S. cerevisiae deletion strains, locus YHR200W, strain rpn10, active compounds read low 0.978 | S. cerevisiae deletion strains, locus YIL066C, strain RNR3, active compounds read low 0.929 | S. cerevisiae deletion strains, locus YIL073C, strain SPO22, active compounds read low 0.821 | S. cerevisiae deletion strains, locus YIL125W, strain kgd1, active compounds read low 0.978 | S. cerevisiae deletion strains, locus YIR030C, strain dcg1, active compounds read low 0.965 | S. cerevisiae deletion strains, locus YJL095W, strain BCK1, active compounds read low 0.994 | S. cerevisiae deletion strains, locus YJL134W, strain LCB3, active compounds read low 0.968 | S. cerevisiae deletion strains, locus YJL168C, strain set2, active compounds read low 0.974 | S. cerevisiae deletion strains, locus YJL187C, strain SWE1 (second series), active compounds read low 0.971 | S. cerevisiae deletion strains, locus YJR043C, strain POL32, active compounds read low 0.989 | S. cerevisiae deletion strains, locus YJR075W, strain HOC1, active compounds read low 0.98 | S. cerevisiae deletion strains, locus YKL009W, strain mrt4, active compounds read low 0.94 | S. cerevisiae deletion strains, locus YKL068W, active compounds read low 0.964 | S. cerevisiae deletion strains, locus YKL085W, strain MDH1 (second series), active compounds read low 0.973 | S. cerevisiae deletion strains, locus YKL085W, strain MDH1, active compounds read low 0.973 | S. cerevisiae deletion strains, locus YKL190W, strain CNB1, active compounds read low 0.979 | S. cerevisiae deletion strains, locus YKR001C, strain vps1, active compounds read low 0.959 | S. cerevisiae deletion strains, locus YLR039C, strain RIC1, active compounds read low 0.934 | S. cerevisiae deletion strains, locus YLR058C, strain SHM2, active compounds read low 0.974 | S. cerevisiae deletion strains, locus YLR102C, strain apc9, active compounds read low 0.971 | S. cerevisiae deletion strains, locus YLR262C, strain YPT6, active compounds read low 0.858 | S. cerevisiae deletion strains, locus YLR268W, strain sec22, active compounds read low 0.968 | S. cerevisiae deletion strains, locus YLR330W, strain CHS5, active compounds read low 0.987 | S. cerevisiae deletion strains, locus YLR342W, strain FKS1 (second series), active compounds read low 0.952 | S. cerevisiae deletion strains, locus YLR371W, strain rom2, active compounds read low 0.97 | S. cerevisiae deletion strains, locus YLR418C, strain cdc73, active compounds read low 0.976 | S. cerevisiae deletion strains, locus YML016C, strain PPZ1, active compounds read low 0.996 | S. cerevisiae deletion strains, locus YML032C, strain rad52, active compounds read low 0.964 | S. cerevisiae deletion strains, locus YML124C, strain tub3, active compounds read low 0.956 | S. cerevisiae deletion strains, locus YMR078C, strain ctf18, active compounds read low 0.957 | S. cerevisiae deletion strains, locus YMR223W, strain ubp8, active compounds read low 0.957 | S. cerevisiae deletion strains, locus YMR263W, strain SAP30, active compounds read low 0.973 | S. cerevisiae deletion strains, locus YMR307W, strain GAS1, active compounds read low 0.718 | S. cerevisiae deletion strains, locus YNL067W, strain RPL9B, active compounds read low 0.979 | S. cerevisiae deletion strains, locus YNL128W, strain TEP1, active compounds read low 0.985 | S. cerevisiae deletion strains, locus YNL153C, strain GIM3, active compounds read low 0.981 | S. cerevisiae deletion strains, locus YNL233W, strain BNI4, active compounds read low 0.998 | S. cerevisiae deletion strains, locus YNL250W, strain rad50, active compounds read low 0.968 | S. cerevisiae deletion strains, locus YNL271C, strain bni1, active compounds read low 0.973 | S. cerevisiae deletion strains, locus YNL298W, strain CLA4, active compounds read low 0.949 | S. cerevisiae deletion strains, locus YNL307C, strain MCK1, active compounds read low 0.915 | S. cerevisiae deletion strains, locus YNL322C, strain KRE1, active compounds read low 0.981 | S. cerevisiae deletion strains, locus YNR052C, strain pop2, active compounds read low 0.964 | S. cerevisiae deletion strains, locus YOL006C, strain TOP1, active compounds read low 0.838 | S. cerevisiae deletion strains, locus YOL012C, strain htz1 0.742 | S. cerevisiae deletion strains, locus YOL147C, strain pex11, active compounds read low 0.964 | S. cerevisiae deletion strains, locus YOR061W, strain CKA2, active compounds read low 0.984 | S. cerevisiae deletion strains, locus YOR069W, strain VPS5, active compounds read low 0.982 | S. cerevisiae deletion strains, locus YOR136W, strain idh2, active compounds read low 0.972 | S. cerevisiae deletion strains, locus YOR144C, strain elg1, active compounds read low 0.962 | S. cerevisiae deletion strains, locus YOR184W, strain ser1, active compounds read low 0.931 | S. cerevisiae deletion strains, locus YOR316C, strain cot1, active compounds read low 0.972 | S. cerevisiae deletion strains, locus YPL055C, strain LGE1, active compounds read low 0.957 | S. cerevisiae deletion strains, locus YPL241C, strain CIN2, active compounds read low 0.979 | S. cerevisiae deletion strains, locus YPR119W, strain clb2, active compounds read low 0.955 | S. cerevisiae deletion strains, locus YPR141C, strain kar3, active compounds read low 0.959 | S. cerevisiae deletion strains, locus YPR163C, strain tif3, active compounds read low 0.963 | S. cerevisiae deletion strains, locus YPR167C, strain met16, active compounds read low 0.98 | S. cerevisiae deletion strains, strain wtn01, active compounds read low 0.96 | S. cerevisiae strains, strain wild type, active compounds read low 0.981
